Test systems include SK-MEL-2 melanoma; EKVX NSCLC; SN12C renal; UO-31 renal; TK-10 renal; ACHN renal; A498 renal; CCRF-CEM leukemia; MOLT-4 leukemia; SR leukemia; RPMI-8226 leukemia; OVCAR-8 ovarian; OVCAR-5 ovarian; OVCAR-4 ovarian; SK-OV-3 ovarian; IGROV1 ovarian; OVCAR-3 ovarian; HS 578T breast; NCI/ADR-RES ovarian.
Common to all, as to experiment: NCI-60 one-dose screen, 48 h (100 = growth as untreated, 0 = no growth, -100 = all killed)
Holding throughout (conditions): 10 µM unless noted

The panel holds about 83,000 compounds, 20% with a hit somewhere; the sample as a whole holds those more often.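 Treatment: one concentration, 48 hours, 96-well format. Scoring: percent growth, with anything below 10 considered active.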 Values without a mark were called inactive. Activity calls are given as the source filed them.

With `O=C(C[n+]1cccc(Br)c1)c1ccc2c(c1)CCCC2`, the growth in the experiment with SK-MEL-2 melanoma is 102%; in the experiment with EKVX NSCLC it was 94.8%; in the experiment on SN12C renal, 104%; with UO-31 renal, 90.1%; in the experiment on TK-10 renal, 105%; with ACHN renal, 108%. Further, the growth in the experiment with A498 renal is 106%; in the experiment with CCRF-CEM leukemia it was 102%; with MOLT-4 leukemia, 86.2%; in the experiment on SR leukemia, 99.3%; with RPMI-8226 leukemia, 96%; in the experiment with OVCAR-8 ovarian it was 108%. Also, the growth in the experiment on OVCAR-5 ovarian was 96.2%; in the experiment on OVCAR-4 ovarian it was 114%; in the experiment with SK-OV-3 ovarian it was 89.7%; with IGROV1 ovarian, 101%; in the experiment on OVCAR-3 ovarian it was 99.9%; in the experiment on HS 578T breast it was 105%. Further, the growth with NCI/ADR-RES ovarian was 102%.
As to `CC(C)(C)OC(=O)N1CCN(CCn2cc(C(F)(F)F)c3c(Cl)ncnc32)CC1`, the growth with SK-MEL-2 melanoma is 44.5%; in the experiment with EKVX NSCLC, 101%; in the experiment on SN12C renal, 71.9%; with UO-31 renal, -80.8% (active); in the experiment with TK-10 renal, 115%; in the experiment on ACHN renal, 96.6%. The growth with A498 renal was 103%; in the experiment on CCRF-CEM leukemia, 28.5%; in the experiment on MOLT-4 leukemia, 23.4%; in the experiment on SR leukemia, -17.8% (active); in the experiment with RPMI-8226 leukemia, 86.3%; in the experiment on OVCAR-8 ovarian, -61.4% (active). Also, the growth in the experiment on OVCAR-5 ovarian was 108%; in the experiment on OVCAR-4 ovarian, 103%; in the experiment on SK-OV-3 ovarian, 96.9%; with IGROV1 ovarian it was -69.5% (active); in the experiment with OVCAR-3 ovarian, 85.2%; in the experiment on HS 578T breast, 82.5%. In addition, the growth in the experiment on NCI/ADR-RES ovarian was 104%.
Consider `CCCCCn1ncc(-c2c(O)c(O)cc3c(O)c(-c4c(C)cc5c(-c6cnn(CCCCC)n6)c(O)c(O)cc5c4O)c(C)cc23)n1`, for which the growth with SK-MEL-2 melanoma was 3.71% (active); with EKVX NSCLC it was 9.87% (active); in the experiment with SN12C renal, 18.6%; in the experiment with UO-31 renal it was -49.5% (active); in the experiment on TK-10 renal, 10.2%; in the experiment with ACHN renal, 6.56% (active). For the same compound, the growth with A498 renal was 53%; in the experiment with CCRF-CEM leukemia, 1.09% (active); with MOLT-4 leukemia, 6.44% (active); with SR leukemia, -29.1% (active); with RPMI-8226 leukemia, 0.346% (active); with OVCAR-8 ovarian, 8.04% (active). Moreover, the growth with OVCAR-5 ovarian was 32.3%; in the experiment on OVCAR-4 ovarian it was 34.6%; with SK-OV-3 ovarian, -0.985% (active); in the experiment on IGROV1 ovarian, 13.2%; with OVCAR-3 ovarian it was 8.42% (active); in the experiment on HS 578T breast, 31%. Besides, the growth in the experiment on NCI/ADR-RES ovarian is 2.37% (active).
On to `O=C(Cn1c2ccccc2c2ccncc21)N/N=C/c1cc(O)c(O)c(O)c1`, for which the growth in the experiment on SK-MEL-2 melanoma is 98.9%; in the experiment on EKVX NSCLC it was 109%; with SN12C renal, 104%; with UO-31 renal, 98.6%; in the experiment on TK-10 renal, 107%; with ACHN renal it was 108%. Moreover, the growth in the experiment with A498 renal is 97.5%; in the experiment on CCRF-CEM leukemia it was 112%; with MOLT-4 leukemia, 88.4%; with SR leukemia, 106%; with RPMI-8226 leukemia, 100%; with OVCAR-8 ovarian, 103%. In addition, the growth is 111% in the experiment on OVCAR-5 ovarian; 110% with OVCAR-4 ovarian; 99.4% in the experiment on SK-OV-3 ovarian; 107% with IGROV1 ovarian; 106% with OVCAR-3 ovarian; 105% in the experiment on HS 578T breast. The growth with NCI/ADR-RES ovarian was 103%.
In the case of `COc1ccc(SC2c3ccc(O)cc3Oc3nc(N)c(C#N)c(N)c32)cc1` (stereo unspecified), the growth was 98.1% in the experiment with SK-MEL-2 melanoma; 79% in the experiment on EKVX NSCLC; 54.3% in the experiment on SN12C renal; 71.1% with UO-31 renal; 73% in the experiment with TK-10 renal; 97.7% in the experiment with ACHN renal. Besides, the growth with A498 renal was 84.7%; in the experiment with CCRF-CEM leukemia it was 31.8%; in the experiment on MOLT-4 leukemia, 67.7%; with SR leukemia, 59.9%; with RPMI-8226 leukemia it was 96.7%; in the experiment on OVCAR-8 ovarian, 98%. Besides, the growth with OVCAR-5 ovarian is 129%; in the experiment with OVCAR-4 ovarian, 92.9%; with SK-OV-3 ovarian it was 120%; in the experiment on IGROV1 ovarian, 74.3%; in the experiment on OVCAR-3 ovarian, 88.1%; with HS 578T breast it was 94.4%.
For `N#CC1=C(N)Oc2c(ccc3ccccc23)C1c1cc(=O)oc2ccc(Cl)cc12` (stereo unspecified), the growth with SK-MEL-2 melanoma is 43.6%; with EKVX NSCLC, 44.5%; in the experiment with SN12C renal it was 47.5%; in the experiment on UO-31 renal it was 50.9%; in the experiment with TK-10 renal, 71.4%; in the experiment with ACHN renal, 50.8%. The growth was 23.4% with A498 renal; 18.6% with CCRF-CEM leukemia; 20.8% in the experiment on MOLT-4 leukemia; 22.9% in the experiment on SR leukemia; 30.7% in the experiment on RPMI-8226 leukemia; 27.7% with OVCAR-8 ovarian. The growth in the experiment with OVCAR-5 ovarian is 51.6%; with OVCAR-4 ovarian it was 65.8%; in the experiment on SK-OV-3 ovarian it was 16.9%; with IGROV1 ovarian, 39.8%; in the experiment on OVCAR-3 ovarian, -9.67% (active); in the experiment with HS 578T breast, 47.5%. Further, the growth with NCI/ADR-RES ovarian was 12.2%.
Take `COc1ccccc1S(=O)(=O)Nc1ccc2c3c(cc(-c4cnn(C5CC5)c4)nc13)C(=O)N2C`: the growth with SK-MEL-2 melanoma was 78.6%; in the experiment on EKVX NSCLC, 56.1%; in the experiment with SN12C renal it was 76.7%; in the experiment with UO-31 renal it was 34.9%; in the experiment on TK-10 renal, 48.2%; in the experiment with ACHN renal it was 68%. Besides, the growth in the experiment with A498 renal was 59.3%; in the experiment with CCRF-CEM leukemia, 76.9%; in the experiment with MOLT-4 leukemia, 56.3%; in the experiment with SR leukemia, 51.3%; in the experiment on RPMI-8226 leukemia, 10%; in the experiment on OVCAR-8 ovarian it was 70.1%. For the same compound, the growth is 72.6% with OVCAR-5 ovarian; 62.2% in the experiment with OVCAR-4 ovarian; 55.8% in the experiment with SK-OV-3 ovarian; 59.2% in the experiment on IGROV1 ovarian; 69.8% in the experiment with OVCAR-3 ovarian; 55.9% in the experiment on HS 578T breast. For the same compound, in the experiment with NCI/ADR-RES ovarian, the growth was 59%.
On to `CCNc1cc(S(=O)(=O)O)ccc1C`, for which the growth is 100% in the experiment with SK-MEL-2 melanoma; 101% with EKVX NSCLC; 99.8% in the experiment with SN12C renal; 101% in the experiment on UO-31 renal; 101% with TK-10 renal; 113% in the experiment with ACHN renal. Moreover, the growth in the experiment with A498 renal is 102%; with CCRF-CEM leukemia, 89.7%; in the experiment on MOLT-4 leukemia it was 92.3%; in the experiment with SR leukemia, 113%; in the experiment on RPMI-8226 leukemia it was 98%; in the experiment on OVCAR-8 ovarian, 97.3%. Also, the growth was 106% with OVCAR-5 ovarian; 110% in the experiment with OVCAR-4 ovarian; 92.4% in the experiment with SK-OV-3 ovarian; 106% with IGROV1 ovarian; 116% with OVCAR-3 ovarian; 104% in the experiment with HS 578T breast. Further, the growth with NCI/ADR-RES ovarian was 102%.

(Values after PubChem BioAssay (NCI).)
